Results from article PMC5540273 (PLoS ONE, 2017).

These molecules were tested on WNK2. Details: concentration: 1 μM, replicates: in singlicate; n = 1.
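Also: KINOMEscan kinase panel screen.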

Question: For `CC(C)(C)OC(=O)NC1CCCN(c2cc(-c3ccc4c(N)n[nH]c4c3)nc(N)n2)C1` (stereo not shown) [GSK2286096], which “%Inh” value is on record?
Answer: The value was 70%.

Question: How did the “%Inh” value turn out when `Fc1cccc(COc2ccc(Nc3ncnc4sc(-c5ccc[nH]5)cc34)cc2Cl)c1` [GW707818] was run?
Answer: The value was 6%.

Question: Which “%Inh” value does the source give for `COc1cc2c(Nc3cccc(NC(=O)c4ccccc4)c3)ncnc2cc1OCCCN1CCOCC1` [GSK223810] here?
Answer: The value was 10%.

Question: For `O=C(c1ccc(-c2cc(-c3c[nH]nc3-c3ccccn3)ccn2)cc1)N1CCCC1` [GW792479], which “%Inh” value is on record?
Answer: Its value is 0%.

Question: Which “%Inh” value does the source give for `Cc1ccc(C)c(NC(=O)NCCNc2ccnc(Nc3ccc(F)cc3)n2)c1` [GSK1379878] here?
Answer: Its value is 9%.

Question: With `CC(=O)Nc1n[nH]c2ncc(-c3ccccc3)cc12` [SB-548492] as the molecule, how does the “%Inh” value read?
Answer: Its value is 0%.

Question: For `Cl.Cn1ccc(-c2cccc(Nc3ccnc4cc(-c5nccs5)ccc34)c2)n1` [GW525701], which “%Inh” value is on record?
Answer: The value was 18%.

Question: With `O=C(CCO)NCCn1ccc2ncnc(Nc3ccc(Oc4cccc(C(F)(F)F)c4)c(Cl)c3)c21` as the molecule, how does the “%Inh” value read?
Answer: Its value is 0%.

Question: How did the “%Inh” value turn out when `O=C(Nc1n[nH]c2nc(-c3ccco3)c(Br)cc12)c1ccc(CN2CCCC2)cc1.O=C(O)[C@H](O)[C@@H](O)C(=O)O` [SB-742352] was run?
Answer: The value was 0%.

Question: `Oc1ccc2ncnc(Nc3ccc(OCc4ccccc4)cc3)c2c1` [GI262866] was tested. Which “%Inh” value did it give?
Answer: The value was 0%.

Question: Which “%Inh” value does the source give for `NC(=O)c1sc(-n2cnc3ccccc32)cc1OCc1ccccc1F` [GSK1024306] here?
Answer: Its value is 27%.

Question: How did the “%Inh” value turn out when `Fc1cccc(COc2ccc(Nc3ncnc4nn5ccccc5c34)cc2Cl)c1` [GW689066] was run?
Answer: Its value is 0%.

Question: How did the “%Inh” value turn out when `O=c1cc(N2CCOCC2)nc2n(Cc3cccc(Cl)c3)ccn12` [GSK2296823] was run?
Answer: The value was 0%.

Question: With `O=C(Nc1ccccc1)Nc1ccc(Oc2ccc3nccn3n2)cc1` as the molecule, how does the “%Inh” value read?
Answer: Its value is 0%.

Question: Which “%Inh” value does the source give for `Fc1cccc(COc2ccc(Nc3ncnc4cc[nH]c34)cc2Cl)c1` here?
Answer: The value was 14%.

Question: `C[C@@H]1CCN(C(=O)CO)C[C@@H]1N(C)c1ncnc2[nH]ccc12` was tested. Which “%Inh” value did it give?
Answer: The value was 0%.

Question: Which “%Inh” value does the source give for `FC(F)(F)c1ccc(-c2nn3ncccc3c2-c2ccnc(Nc3cccc(C(F)(F)F)c3)n2)cc1` [GW828205] here?
Answer: Its value is 0%.

Question: Which “%Inh” value does the source give for `CSc1nn2c(=O)cc(N3CCOCC3)nc2n1Cc1cccc(Cl)c1Cl` [GSK2347225] here?
Answer: Its value is 18%.

Question: How did the “%Inh” value turn out when `Cl.c1ccc(Cn2ccc3cc(Nc4ncnc5ccccc45)ccc32)cc1` [GW275568] was run?
Answer: Its value is 18%.

Question: With `CCCc1ccc(S(=O)(=O)NC2CCN(c3ccnc(Nc4ccc(OC)cc4)n3)C2)cc1` (stereo not shown) [GSK1379737] as the molecule, how does the “%Inh” value read?
Answer: The value was 0%.

Question: For `CCn1c(-c2ccncc2)nc2cnccc21` [SB-735216], which “%Inh” value is on record?
Answer: The value was 29%.

Question: How did the “%Inh” value turn out when `Nc1nc(-c2ccc3c(N)n[nH]c3c2)cc(N2CCCCC2)n1` [GSK2228768] was run?
Answer: Its value is 0%.

Question: Which “%Inh” value does the source give for `COC(=O)c1cccc(NC(=O)NCCNc2ccnc(Nc3ccc(F)cc3)n2)c1` [GSK1379883] here?
Answer: Its value is 0%.

Question: How did the “%Inh” value turn out when `CC(C)(C)c1ccc(-n2cnc3c(N)ncnc32)cc1` [SKF-97263] was run?
Answer: The value was 0%.

Question: How did the “%Inh” value turn out when `Cc1cc(N2CCC(NS(=O)(=O)c3ccc(F)cc3)CC2)nc(Nc2cccc(C#N)c2)n1.O=C(O)C(F)(F)F` [GSK1653537] was run?
Answer: Its value is 13%.

Question: `CCC(CC)(CC)n1cnc2c(N)ncnc21` [SKF-97620] was tested. Which “%Inh” value did it give?
Answer: The value was 0%.

Question: For `OCCOCCn1ccc2ncnc(Nc3ccc(Oc4cccc(Cl)c4)c(Cl)c3)c21`, which “%Inh” value is on record?
Answer: Its value is 0%.

Question: Which “%Inh” value does the source give for `COc1ccc(Nc2nccc(N3CCC(NC(=O)c4cccc(NC(C)=O)c4)C3)n2)cc1` (stereo not shown) [GSK1379732] here?
Answer: The value was 11%.

Question: Which “%Inh” value does the source give for `Cc1ccc(O)cc1Nc1cc(C(F)(F)F)nc2ccc(-c3ccncc3)cc12` [GW630823] here?
Answer: Its value is 0%.

Question: Which “%Inh” value does the source give for `Cn1ccc2ncnc(Nc3ccc(Oc4cccc(Cl)c4)c(Cl)c3)c21` here?
Answer: Its value is 31%.

Question: For `Clc1cc(Nc2ncnc3cc[nH]c23)ccc1OCc1ccccn1`, which “%Inh” value is on record?
Answer: The value was 1%.

Question: How did the “%Inh” value turn out when `O=C(NCCCN1CCCC1=O)c1cnc(NCc2cc(Cl)ccc2Cl)nc1NC1CCNCC1` was run?
Answer: The value was 0%.

Question: How did the “%Inh” value turn out when `COc1ccc(Nc2nccc(N3CCC(NC(=O)Nc4ccc5c(c4)OCO5)C3)n2)cc1` (stereo not shown) [GSK1379745] was run?
Answer: The value was 0%.

Question: With `Fc1ccc(Nc2nccc(-c3c(-c4ccc(Cl)cc4)nn4ncccc34)n2)cc1F` [GW829058] as the molecule, how does the “%Inh” value read?
Answer: Its value is 0%.

Question: Which “%Inh” value does the source give for `C[C@H]1CC[C@@H](C(=O)Nc2ccccc2)CN1c1cc(-c2ccc3c(N)n[nH]c3c2)nc(N)n1` [GSK2283293] here?
Answer: The value was 0%.

The molecules below were run on WNK3. Details: concentration: 1 μM, replicates: in singlicate; n = 1.

Question: `CC(C)(C)OC(=O)NC1CCCN(c2cc(-c3ccc4c(N)n[nH]c4c3)nc(N)n2)C1` (stereo not shown) [GSK2286096] was tested. Which “%Inh” value did it give?
Answer: The value was 8%.

Question: Which “%Inh” value does the source give for `Fc1cccc(COc2ccc(Nc3ncnc4sc(-c5ccc[nH]5)cc34)cc2Cl)c1` [GW707818] here?
Answer: The value was 13%.

Question: `COc1cc2c(Nc3cccc(NC(=O)c4ccccc4)c3)ncnc2cc1OCCCN1CCOCC1` [GSK223810] was tested. Which “%Inh” value did it give?
Answer: Its value is 0%.

Question: For `O=C(c1ccc(-c2cc(-c3c[nH]nc3-c3ccccn3)ccn2)cc1)N1CCCC1` [GW792479], which “%Inh” value is on record?
Answer: Its value is 0%.

Question: For `Cc1ccc(C)c(NC(=O)NCCNc2ccnc(Nc3ccc(F)cc3)n2)c1` [GSK1379878], which “%Inh” value is on record?
Answer: The value was 15%.

Question: With `CC(=O)Nc1n[nH]c2ncc(-c3ccccc3)cc12` [SB-548492] as the molecule, how does the “%Inh” value read?
Answer: The value was 0%.

Question: How did the “%Inh” value turn out when `Cl.Cn1ccc(-c2cccc(Nc3ccnc4cc(-c5nccs5)ccc34)c2)n1` [GW525701] was run?
Answer: Its value is 50%.

Question: With `O=C(CCO)NCCn1ccc2ncnc(Nc3ccc(Oc4cccc(C(F)(F)F)c4)c(Cl)c3)c21` as the molecule, how does the “%Inh” value read?
Answer: Its value is 0%.

Question: `O=C(Nc1n[nH]c2nc(-c3ccco3)c(Br)cc12)c1ccc(CN2CCCC2)cc1.O=C(O)[C@H](O)[C@@H](O)C(=O)O` [SB-742352] was tested. Which “%Inh” value did it give?
Answer: Its value is 0%.

Question: `Oc1ccc2ncnc(Nc3ccc(OCc4ccccc4)cc3)c2c1` [GI262866] was tested. Which “%Inh” value did it give?
Answer: The value was 0%.

Question: Which “%Inh” value does the source give for `NC(=O)c1sc(-n2cnc3ccccc32)cc1OCc1ccccc1F` [GSK1024306] here?
Answer: The value was 23%.

Question: How did the “%Inh” value turn out when `Fc1cccc(COc2ccc(Nc3ncnc4nn5ccccc5c34)cc2Cl)c1` [GW689066] was run?
Answer: The value was 20%.

Question: `O=c1cc(N2CCOCC2)nc2n(Cc3cccc(Cl)c3)ccn12` [GSK2296823] was tested. Which “%Inh” value did it give?
Answer: The value was 3%.

Question: With `O=C(Nc1ccccc1)Nc1ccc(Oc2ccc3nccn3n2)cc1` as the molecule, how does the “%Inh” value read?
Answer: Its value is 0%.

Question: How did the “%Inh” value turn out when `Fc1cccc(COc2ccc(Nc3ncnc4cc[nH]c34)cc2Cl)c1` was run?
Answer: Its value is 0%.

Question: With `C[C@@H]1CCN(C(=O)CO)C[C@@H]1N(C)c1ncnc2[nH]ccc12` as the molecule, how does the “%Inh” value read?
Answer: The value was 0%.

Question: `FC(F)(F)c1ccc(-c2nn3ncccc3c2-c2ccnc(Nc3cccc(C(F)(F)F)c3)n2)cc1` [GW828205] was tested. Which “%Inh” value did it give?
Answer: Its value is 0%.

Question: Which “%Inh” value does the source give for `CSc1nn2c(=O)cc(N3CCOCC3)nc2n1Cc1cccc(Cl)c1Cl` [GSK2347225] here?
Answer: Its value is 4%.

Question: How did the “%Inh” value turn out when `Cl.c1ccc(Cn2ccc3cc(Nc4ncnc5ccccc45)ccc32)cc1` [GW275568] was run?
Answer: Its value is 27%.

Question: For `CCCc1ccc(S(=O)(=O)NC2CCN(c3ccnc(Nc4ccc(OC)cc4)n3)C2)cc1` (stereo not shown) [GSK1379737], which “%Inh” value is on record?
Answer: Its value is 38%.

Question: Which “%Inh” value does the source give for `CCn1c(-c2ccncc2)nc2cnccc21` [SB-735216] here?
Answer: Its value is 21%.

Question: With `Nc1nc(-c2ccc3c(N)n[nH]c3c2)cc(N2CCCCC2)n1` [GSK2228768] as the molecule, how does the “%Inh” value read?
Answer: Its value is 0%.

Question: `COC(=O)c1cccc(NC(=O)NCCNc2ccnc(Nc3ccc(F)cc3)n2)c1` [GSK1379883] was tested. Which “%Inh” value did it give?
Answer: The value was 9%.

Question: For `CC(C)(C)c1ccc(-n2cnc3c(N)ncnc32)cc1` [SKF-97263], which “%Inh” value is on record?
Answer: Its value is 0%.

Question: Which “%Inh” value does the source give for `Cc1cc(N2CCC(NS(=O)(=O)c3ccc(F)cc3)CC2)nc(Nc2cccc(C#N)c2)n1.O=C(O)C(F)(F)F` [GSK1653537] here?
Answer: Its value is 2%.

Question: With `CCC(CC)(CC)n1cnc2c(N)ncnc21` [SKF-97620] as the molecule, how does the “%Inh” value read?
Answer: Its value is 26%.

Question: Which “%Inh” value does the source give for `OCCOCCn1ccc2ncnc(Nc3ccc(Oc4cccc(Cl)c4)c(Cl)c3)c21` here?
Answer: The value was 0%.

Question: How did the “%Inh” value turn out when `COc1ccc(Nc2nccc(N3CCC(NC(=O)c4cccc(NC(C)=O)c4)C3)n2)cc1` (stereo not shown) [GSK1379732] was run?
Answer: The value was 0%.

Question: With `Cc1ccc(O)cc1Nc1cc(C(F)(F)F)nc2ccc(-c3ccncc3)cc12` [GW630823] as the molecule, how does the “%Inh” value read?
Answer: Its value is 0%.

Question: `Cn1ccc2ncnc(Nc3ccc(Oc4cccc(Cl)c4)c(Cl)c3)c21` was tested. Which “%Inh” value did it give?
Answer: Its value is 0%.

Question: For `Clc1cc(Nc2ncnc3cc[nH]c23)ccc1OCc1ccccn1`, which “%Inh” value is on record?
Answer: The value was 20%.

Question: `O=C(NCCCN1CCCC1=O)c1cnc(NCc2cc(Cl)ccc2Cl)nc1NC1CCNCC1` was tested. Which “%Inh” value did it give?
Answer: Its value is 0%.

Question: With `COc1ccc(Nc2nccc(N3CCC(NC(=O)Nc4ccc5c(c4)OCO5)C3)n2)cc1` (stereo not shown) [GSK1379745] as the molecule, how does the “%Inh” value read?
Answer: Its value is 15%.

Question: `Fc1ccc(Nc2nccc(-c3c(-c4ccc(Cl)cc4)nn4ncccc34)n2)cc1F` [GW829058] was tested. Which “%Inh” value did it give?
Answer: The value was 41%.

Question: With `C[C@H]1CC[C@@H](C(=O)Nc2ccccc2)CN1c1cc(-c2ccc3c(N)n[nH]c3c2)nc(N)n1` [GSK2283293] as the molecule, how does the “%Inh” value read?
Answer: The value was 17%.
